Laboratory results from PubChem BioAssay (EPA / NIEHS).
Where “and” joins values, the source holds several entries; their conditions need not be identical. Equal values may be shown once. Records with an inconclusive call do not appear. More than one record can exist for a structure, and the calls need not agree. Calls of active or inactive are those of the source. The calls were made as follows, unless noted: active = hit-call score of the fitted dose curve at least 0.9, where 1 is the maximum; inconclusive = response in the unintended direction; inactive = score below 0.9.

Assays:
[1] = read-out: Thyroid Hormone Responsive (THRSP), THRSP (gene 7069); test: LTEA_HepaRG_THRSP: Life Technologies and Expression Analysis (LTEA) Assay for Thyroid Hormone Responsive (THRSP) using HepaRG (AID 2283536; active = hit-call score of the fitted dose curve at least 0.9, where 1 is the maximum; inactive = score below 0.9); conditions: mRNA level, 48 h; actives raise or lower the signal
Procedure, shortened: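 Differentiated HepaRG cells treated 48 h in serum-free induction medium with 8 half-log concentrations up to 100 uM (0.5% DMSO), duplicates. THRSP mRNA by TaqMan qRT-PCR normalised to ACTB, GAPDH, POLR2A; bidirectional fit versus DMSO.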

[2] = read-out: Cellular tumor antigen p53 (Homo sapiens) (UniProt P04637); test: LTEA_HepaRG_TP53: Life Technologies and Expression Analysis (LTEA) Assay for Tumor Protein P53 (TP53) using HepaRG (AID 2283537; active = hit-call score of the fitted dose curve at least 0.9, where 1 is the maximum; inactive = score below 0.9); conditions: mRNA level, 48 h; actives raise or lower the signal
Procedure, shortened: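 Read-out is TP53 transcript level by microfluidic qRT-PCR, normalised to three housekeeping genes and fitted bidirectionally against DMSO. Human HepaRG cells received compounds for 48 h, highest concentration 100 uM.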

[3] = read-out: UDP glucuronosyltransferase (UGT1A1), UGT1A1 (gene 54658); test: LTEA_HepaRG_UGT1A1: Life Technologies and Expression Analysis (LTEA) Assay for UDP glucuronosyltransferase (UGT1A1) using HepaRG (AID 2283538; active = hit-call score of the fitted dose curve at least 0.9, where 1 is the maximum; inactive = score below 0.9); conditions: mRNA level, 48 h; actives raise or lower the signal
Procedure, shortened: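 Readout is UGT1A1 transcript level by qRT-PCR, normalized to three housekeeping genes, after 48 h chemical treatment of HepaRG cells. Concentrations ran from 100 uM down in half-log steps with 0.5% DMSO, and gain or loss relative to DMSO was fitted.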

[4] = read-out: UDP glucuronosyltransferase (UGT1A6), UGT1A6 (gene 54578); test: LTEA_HepaRG_UGT1A6: Life Technologies and Expression Analysis (LTEA) Assay for UDP glucuronosyltransferase (UGT1A6) using HepaRG (AID 2283539; active = hit-call score of the fitted dose curve at least 0.9, where 1 is the maximum; inactive = score below 0.9); conditions: mRNA level, 48 h; actives raise or lower the signal
Procedure, shortened: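 Expression was quantified by TaqMan qRT-PCR on Fluidigm arrays with ACTB/GAPDH/POLR2A normalization and bidirectional fitting against 0.5% DMSO. HepaRG cells (~100,000/well) were treated in duplicate for 48 h at eight half-log concentrations up to 100 uM in serum-free induction medium.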

[5] = read-out: X-box binding protein 1 (XBP1), XBP1 (gene 7494); test: LTEA_HepaRG_XBP1: Life Technologies and Expression Analysis (LTEA) Assay for X-box binding protein 1 (XBP1) using HepaRG (AID 2283540; active = hit-call score of the fitted dose curve at least 0.9, where 1 is the maximum; inactive = score below 0.9); conditions: mRNA level, 48 h; actives raise or lower the signal
Procedure, shortened: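 XBP1 transcript by qRT-PCR (housekeeping-normalized: ACTB, GAPDH, POLR2A) after 48 h chemical treatment of HepaRG cells, 8-point half-log series topping at 100 uM, vehicle 0.5% DMSO. Gain and loss of signal fitted relative to DMSO.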

[6] = LTEA_HepaRG_LDH_cytotoxicity: Cytotoxicity Assessment in the Life Technologies and Expression Analysis (LTEA) Assay (AID 2283563);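 as to AC50: LDH activity released into spent culture medium as a marker of cell death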
Procedure, shortened: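 LDH release into culture medium read after 48 h chemical treatment of HepaRG cells. Duplicate wells, eight-point half-log series topping at 100 uM, 0.5% DMSO vehicle and baseline.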

[7] = ATG_XTT_Cytotoxicity: Cytotoxicity Assessment in the Attagene TRANS-FACTORIAL HepG2 Assay (AID 2283584)
Procedure, shortened: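 Viability endpoint from XTT after 24 h chemical exposure of reporter-transfected human HepG2 liver cells; signal loss fitted relative to DMSO negative control.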

[8] = TOX21_p53_BLA_p2_viability: Viability Assessment in the Tox21 HCT-116 p53 Agonism Beta-lactamase Assay, Phase 2 (AID 2283591);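 also: compound exposure lasted 16 h at 37 °C; actives lower the ATP signal meaning cytotoxicity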
Procedure, shortened: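 HCT116 p53-bla cells, 4000/well, dosed after 5 h plating (217-fold dilution of DMSO stocks) and incubated 16 h at 37C. Viability taken as cellular ATP by CellTiter-Glo luminescence after 30 min RT; signal loss marks cytotoxicity.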

[9] = target: Cellular tumor antigen p53 (Homo sapiens) (UniProt P04637); test: TOX21_p53_BLA_p2_ratio: Tox21 HCT-116 p53 Agonism Beta-lactamase Assay, Ratio, Phase 2 (AID 2283592)
Cellular tumor antigen p53 (Homo sapiens), sequence (P04637 whole entry, looked up): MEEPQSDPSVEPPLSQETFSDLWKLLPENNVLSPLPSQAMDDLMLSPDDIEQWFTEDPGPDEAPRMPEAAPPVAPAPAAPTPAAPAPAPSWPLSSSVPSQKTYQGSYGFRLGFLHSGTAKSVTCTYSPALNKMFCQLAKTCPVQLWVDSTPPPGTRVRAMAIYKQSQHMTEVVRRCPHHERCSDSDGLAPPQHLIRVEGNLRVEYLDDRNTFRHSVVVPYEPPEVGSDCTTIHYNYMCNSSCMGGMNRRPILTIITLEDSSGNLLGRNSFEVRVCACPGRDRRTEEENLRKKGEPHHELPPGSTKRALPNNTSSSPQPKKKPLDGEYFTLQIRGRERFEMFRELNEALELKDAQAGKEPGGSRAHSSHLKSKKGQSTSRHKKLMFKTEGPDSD
Procedure, shortened: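 Gain-of-signal p53 agonism was scored from the beta-lactamase FRET ratio (460/530 nm, 405 nm excitation) in HCT116 cells treated 16 h at 37C, 5% CO2, with DMSO serving as negative control and baseline.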

[10] = target: Cellular tumor antigen p53 (Homo sapiens) (UniProt P04637); test: TOX21_p53_BLA_p3_ratio: Tox21 HCT-116 p53 Agonism Beta-lactamase Assay, Ratio, Phase 3 (AID 2283596)
Procedure, shortened: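 HCT116 p53-bla cells (4000/well) given compound in DMSO (217-fold dilution) after 5 h, incubated 16 h at 37C. CCF4-AM substrate 2 h at room temperature; 460/530 nm emission ratio, gain fitted against DMSO.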

[11] = TOX21_p53_BLA_p4_viability: Viability Assessment in the Tox21 HCT-116 p53 Agonism Beta-lactamase Assay, Phase 4 (AID 2283597);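 also: hits lower the luminescence signal meaning cytotoxicity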
Procedure, shortened: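 Following a 16 h exposure at 37C, the treated HCT116 wells were first read for the FRET ratio. They were then lysed with CellTiter-Glo, and ATP luminescence was recorded after 30 min at room temperature.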

[12] = target: Cellular tumor antigen p53 (Homo sapiens) (UniProt P04637); test: TOX21_p53_BLA_p5_ratio: Tox21 HCT-116 p53 Agonism Beta-lactamase Assay, Ratio, Phase 5 (AID 2283599)
Procedure, shortened: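 HCT-116 p53-bla cells (4000/well) plated 5 h, dosed with compound (217-fold DMSO dilution) for 16 h at 37 C; CCF4-AM substrate 2 h at room temperature. Activity is the 460/530 nm emission ratio (405 nm excitation), fitted in gain-of-signal direction versus DMSO.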

[13] = TOX21_p53_BLA_p5_viability: Viability Assessment in the Tox21 HCT-116 p53 Agonism Beta-lactamase Assay, Phase 5 (AID 2283600)
Procedure, shortened: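 After the 460/530 nm beta-lactamase measurement, the wells received an ATP-detection luciferase reagent; signal was read 30 min later at RT. Compound treatment lasted 16 h on cells pre-incubated 5 h post-seeding.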

[14] = target: Cellular tumor antigen p53 (Homo sapiens) (UniProt P04637); test: TOX21_p53_BLA_p4_ratio: Tox21 HCT-116 p53 Agonism Beta-lactamase Assay, Ratio, Phase 4 (AID 2283601)
Procedure, shortened: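 HCT-116 p53 beta-lactamase reporter cells (4000/well) preincubated 5 h, then compound (217-fold dilution of DMSO stock) for 16 h at 37C. CCF4-AM substrate added 2 h at room temperature; 460/530 nm emission ratio fitted upward versus DMSO.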

[15] = Tanguay_ZF_120hpf_MORT_legacy: (Legacy) Oregon State University Tanguay Lab 120 Hour Post-fertilization zebrafish Assay for Mortality (AID 2283633);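 as to AC50: fitted as increase in binary mortality versus DMSO negative control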
Procedure, shortened: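 Static waterborne exposure from 6 to 120 hpf at 28C of single dechorionated wild-type (5D) embryos per well, 0.64% DMSO final. Death recorded present/absent by brightfield at 24 and 120 hpf.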

[16] = Tanguay_ZF_120hpf_YSE_legacy: (Legacy) Oregon State University Tanguay Lab 120 Hour Post-fertilization zebrafish Assay for Yolk Sac Edema (AID 2283634);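 as to AC50: actives raise the incidence of yolk sac edema above the DMSO baseline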
Procedure, shortened: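 Presence or absence of yolk sac edema was recorded at 120 hpf in surviving larvae. These were wild-type Tropical 5D embryos, chorion removed at 4 hpf, held in static exposure at 28C from 6 hpf with 0.64% DMSO vehicle.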

[17] = Tanguay_ZF_120hpf_AXIS_legacy: (Legacy) Oregon State University Tanguay Lab 120 Hour Post-fertilization zebrafish Assay for Body Axis Malformation (AID 2283635);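 as to AC50: potency for an increased fraction of larvae scored with body axis malformation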
Procedure, shortened: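 Binary scoring of axis defects at 120 hpf under brightfield, fitted positive versus DMSO. Tropical 5D embryos, chorion removed by pronase at 4 hpf, were singly exposed in sealed, dark plates at 28C from 6 hpf; DMSO 0.64% final.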

[18] = Tanguay_ZF_120hpf_EYE_legacy: (Legacy) Oregon State University Tanguay Lab 120 Hour Post-fertilization zebrafish Assay for Eye Malformation (AID 2283636);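 also: binary presence or absence of eye malformation scored by brightfield in 120 hpf larvae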
Procedure, shortened: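 Dechorionated Tropical 5D zebrafish embryos, one per well from 6 hpf, static exposure to 120 hpf at 28C, 0.64% DMSO. Eye malformation scored present/absent by brightfield; dead embryos not scored.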

[19] = Tanguay_ZF_120hpf_SNOU_legacy: (Legacy) Oregon State University Tanguay Lab 120 Hour Post-fertilization zebrafish Assay for Snout Malformation (AID 2283637)
Procedure, shortened: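 Dechorionated tropical 5D wild-type zebrafish embryos exposed statically from 6 to 120 hpf at 28C, one per well, in 0.64% DMSO. Snout malformation scored as present/absent by brightfield at 120 hpf; dead embryos not scored.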

[20] = TOX21_p53_BLA_p3_viability: Viability Assessment in the Tox21 HCT-116 p53 Agonism Beta-lactamase Assay, Phase 3 (AID 2283593);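 also: cells exposed to compound for 16 h before reading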
Procedure, shortened: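 HCT116 cells, 4000/well, dosed 5 h after plating by pin transfer (217-fold dilution from DMSO stock) and incubated 16 h at 37C, 5% CO2. Viability read as ATP luminescence with CellTiter-Glo after 30 min at room temperature.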

With `O=P(OCCCl)(OCCCl)OCCCl` the outcome [1] was “inactive”, the outcome [2] was “inactive” and the outcome [3] was “inactive”. For the same compound, the outcome [4] was “inactive”, the outcome [5] was “inactive” and the outcome [6] was “inactive”. For the same compound, the outcome [7] was “inactive”, the outcome [8] was “inactive” and the outcome [9] was “inactive”. For the same compound, the outcome [10] was “inactive”, the outcome [11] was “inactive” and the outcome [12] was “inactive”. The outcome [13] was “inactive”, the outcome [14] was “inactive” and the outcome [15] was “inactive”. For the same compound, the outcome [16] was “inactive”, the outcome [17] was “inactive” and the outcome [18] was “inactive”. For the same compound, the outcome [19] was “inactive”.

In the case of `CN(C)c1ccccc1`, the outcome [1] is reported as “inactive”, the outcome [2] is reported as “inactive” and the outcome [3] is reported as “inactive”. The outcome [4] was “inactive”, the outcome [5] was “inactive” and the outcome [6] was “inactive”. For the same compound, the outcome [8] was “inactive”, the outcome [9] was “inactive” and the outcome [20] was “inactive”. For the same compound, the outcome [10] was “inactive”, the outcome [11] was “inactive” and the outcome [12] was “inactive”. The outcome [13] was “inactive”, the outcome [14] was “inactive” and the outcome [15] was “inactive”. For the same compound, the outcome [16] was “inactive”, the outcome [17] was “inactive” and the outcome [18] was “inactive”. For the same compound, the outcome [19] was “inactive”.

With `CCCCCCCCn1sccc1=O` the AC50 [1] was 87.3 µM (active), the outcome [2] was “inactive” and the outcome [3] was “inactive”. The AC50 [4] was 81.3 µM (active), the outcome [5] was “inactive” and the AC50 [6] was 79.7 µM (active). The outcome [7] was “inactive”, the outcome [8] was “inactive” and the AC50 [9] was 20.8 µM (active). For the same compound, the outcome [9] was “inactive”, the AC50 [20] was 41.7 µM (active) and 72.5 µM (active) and the AC50 [10] was 55.1 µM (active). The outcome [10] was “inactive”, the AC50 [11] was 15.4 µM (active) and the outcome [11] was “inactive”. For the same compound, the outcome [12] was “inactive”, the outcome [13] was “inactive” and the AC50 [14] was 23.7 µM (active) and 46.2 µM (active). The AC50 [15] was 2.96 µM (active), the outcome [17] was “inactive” and the outcome [18] was “inactive”.

In the case of `Cc1cccc(N)c1N`, the AC50 [1] is reported as 32.3 µM (active), the outcome [2] is reported as “inactive” and the AC50 [3] is reported as 17.2 µM (active). For the same compound, the outcome [4] was “inactive”, the AC50 [5] was 50 µM (active) and the outcome [6] was “inactive”. The outcome [8] was “inactive”, the outcome [9] was “inactive” and the outcome [20] was “inactive”. For the same compound, the outcome [10] was “inactive”, the AC50 [11] was 26.8 µM (active) and the outcome [11] was “inactive”. For the same compound, the outcome [12] was “inactive”, the outcome [13] was “inactive” and the outcome [14] was “inactive”. The outcome [15] was “inactive”, the AC50 [16] was 10.6 µM (active) and the AC50 [17] was 27.8 µM (active). For the same compound, the outcome [18] was “inactive” and the outcome [19] was “inactive”.

In the case of `CC(O)CCO` (stereo not given), the outcome [1] is reported as “inactive”, the outcome [2] is reported as “inactive” and the outcome [3] is reported as “inactive”. The outcome [4] was “inactive”, the outcome [5] was “inactive” and the outcome [6] was “inactive”. The outcome [8] was “inactive”, the outcome [9] was “inactive” and the outcome [20] was “inactive”. For the same compound, the outcome [10] was “inactive”, the outcome [11] was “inactive” and the outcome [12] was “inactive”. The outcome [13] was “inactive”, the outcome [14] was “inactive” and the outcome [15] was “inactive”. The outcome [16] was “inactive”, the outcome [17] was “inactive” and the outcome [18] was “inactive”. The outcome [19] was “inactive”.

With `Clc1ccc(C(c2ccc(Cl)cc2)C(Cl)(Cl)Cl)cc1` the AC50 [1] was 68.1 µM (active), the outcome [2] was “inactive” and the AC50 [3] was 2.03 µM (active). For the same compound, the outcome [4] was “inactive”, the outcome [5] was “inactive” and the AC50 [6] was 72.3 µM (active). For the same compound, the outcome [7] was “inactive”, the AC50 [8] was 46.1 µM (active) and 46.4 µM (active) and 23 µM (active) and the AC50 [9] was 60.7 µM (active) and 31.1 µM (active). For the same compound, the outcome [9] was “inactive”, the outcome [10] was “inactive” and the AC50 [11] was 30.7 µM (active). For the same compound, the outcome [11] was “inactive”, the AC50 [12] was 82.5 µM (active) and 43.3 µM (active) and the outcome [12] was “inactive”. For the same compound, the AC50 [13] was 68.3 µM (active) and 31.9 µM (active), the outcome [13] was “inactive” and the outcome [14] was “inactive”. The outcome [15] was “inactive”, the outcome [16] was “inactive” and the outcome [17] was “inactive”. The outcome [19] was “inactive”.
